Experiment in all cases: qHTS profiling for inhibitors of Plasmodium falciparum proliferation (AID 504749); further: nearly all actives have a fitted effect of over 60% in size
What all share (settings): P. falciparum in erythrocytes, SYBR Green DNA, 72 h; series mostly up to 28.7 µM
(In general: In qHTS, concentration-response curves come from the screen itself.)

For test [1], the system named is ICS. In outline: (§1)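 SYBR Green fluorescence (ex 485 nm, em 535 nm) reports parasite DNA after 72 h compound exposure of infected red cells at 0.3% parasitemia, 2.5% hematocrit; signal normalized to 0.29 uM artemisinin and vehicle wells.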
The test system of test [2] is JCK. In a few lines:
as §1

Test [3] deals with N140. In a few lines: as §1
Test [4] concerns P93_24. In a few lines:
as §1

In test [5] the test system is P94_40. In outline: as §1
Test [6] has as its system PAD. In outline:
as §1

In test [7] the test system is PC15. In a few lines: as §1
The subject of test [8] is PC26. In a few lines: as §1
For test [9], the system named is PC49. In a few lines: as §1
For test [10], the system named is SC27B. In a few lines: as §1

Consider 23 molecules from PubChem BioAssay (NCATS).

Results filed as inconclusive are left out. Active and inactive are the calls of the source. The call rests on the fitted dose curve; in most records, active means well fitted inhibition curve with a large enough effect; inconclusive means small, poorly fitted or top-dose-only effect; inactive means flat fitted curve, though single readings scatter.
Potency means the concentration at half of the fitted maximal effect.

For `Cc1cc(C)cc(OCC2CNC(=O)O2)c1` (stereo not given), the Potency result in [1], in test [2], in test [3], in [4], in test [5] and in test [6] was “inactive” throughout. Besides, the Potency entry in [7], in test [8], in [9] and in [10] was “inactive” throughout.
Regarding `O=C(O)P(=O)(O)O`, the Potency entry in test [1], in [2], in test [3], in [4], in [5] and in test [6] was “inactive” in each case. The Potency entry in test [7], in test [8], in test [9] and in test [10] was “inactive” in each case.
For the molecule `O=C(O)Cc1csc(-c2ccc(Cl)cc2)n1`, the Potency entry in [1], in [2], in test [3], in test [4], in test [5] and in [6] was “inactive” in each case. Also, the Potency result in [7], in [8], in test [9] and in test [10] was “inactive” each time.
With `Cc1cccc(C)c1NC(=O)CN1CCCC1`, the Potency result in test [1], in [2], in test [3], in test [4], in [5] and in [6] was “inactive” throughout. In addition, the Potency result in test [7], in test [8], in test [9] and in test [10] was “inactive” in each case.
Turning to `O=C(Nc1ccc([N+](=O)[O-])cc1)Nc1ccc([N+](=O)[O-])cc1`, in test [1], the Potency was 2 µM (active). The Potency result in test [2], in test [3], in [4], in test [5], in test [6] and in [7] was “inactive” throughout. The Potency result in test [8], in [9] and in test [10] was “inactive” throughout.
Take `COc1cc(C(=O)N2CCCCCCC2)cc(OC)c1OC`: the Potency result in test [1], in test [2], in test [3], in [4], in [5] and in [6] was “inactive” each time. Further, the Potency entry in [7], in test [8], in test [9] and in test [10] was “inactive” throughout.
Take `NS(=O)(=O)c1cc(C(=O)O)cc(N2CCCC2)c1Oc1ccccc1`: the Potency result in test [1], in test [2], in test [3], in [4], in test [5] and in test [6] was “inactive” each time. The Potency result in test [7], in test [8], in [9] and in test [10] was “inactive” in each case.
For `CCc1oc2ccccc2c1C(=O)c1cc(Br)c(O)c(Br)c1`, the Potency entry in test [1], in test [2], in test [3], in test [4], in [5] and in [6] was “inactive” throughout. The Potency entry in test [7], in [8], in [9] and in [10] was “inactive” throughout.
With `CCCCCCCC/C=C\CCCCCCCCN`, the Potency entry in test [1], in test [2], in test [3], in [4], in test [5] and in [6] was “inactive” in each case. Also, the Potency result in test [7], in test [8], in test [9] and in test [10] was “inactive” in each case.
In the case of `Nc1ccc(C(=O)NCC(=O)O)cc1`, the Potency entry in test [1], in test [2], in test [3], in test [4], in test [5] and in [6] was “inactive” in each case. Also, the Potency result in test [7], in [8], in test [9] and in test [10] was “inactive” throughout.
Regarding `NCCNC(=O)c1ccc(Cl)cn1`, the Potency result in test [1], in [2], in test [3], in [4], in [5] and in [6] was “inactive” throughout. For the same molecule, the Potency entry in test [7], in test [8], in [9] and in test [10] was “inactive” in each case.
On to `CCCN(CCC)S(=O)(=O)c1ccc(C(=O)O)cc1`, for which the Potency result in test [1], in test [2], in test [3], in test [4], in [5] and in test [6] was “inactive” each time. Further, the Potency entry in [7], in test [8], in test [9] and in [10] was “inactive” in each case.
With `CCOc1ccccc1OCCN[C@H](C)Cc1ccc(OC)c(S(N)(=O)=O)c1`, the Potency entry in test [1], in test [2], in test [3], in [4], in test [5] and in [6] was “inactive” throughout. Besides, the Potency result in test [7], in test [8], in test [9] and in test [10] was “inactive” in each case.
Turning to `CC1=C(C(=O)O)N2C(=O)[C@@H](NC(=O)[C@H](N)c3ccccc3)[C@H]2SC1`, the Potency result in [1], in [2], in test [3], in test [4], in test [5] and in test [6] was “inactive” each time. For the same molecule, the Potency result in [7], in test [8], in [9] and in test [10] was “inactive” throughout.
For the molecule `Cc1ccccc1OCC(O)CO` (stereo not given), the Potency entry in [1], in test [2], in test [3], in test [4], in test [5] and in test [6] was “inactive” each time. For the same molecule, the Potency result in test [7], in test [8], in test [9] and in test [10] was “inactive” in each case.
For the molecule `CCNC(=O)/C=C/c1cccc(Br)c1`, the Potency result in [1], in test [2], in test [3], in test [4], in test [5] and in test [6] was “inactive” throughout. The Potency result in test [7], in test [8], in [9] and in [10] was “inactive” each time.
Regarding `O=C(O)CCNC(=O)c1ccccc1`, the Potency result in test [1], in [2], in [3], in test [4], in [5] and in test [6] was “inactive” each time. Further, the Potency entry in test [7], in test [8], in [9] and in test [10] was “inactive” each time.
Regarding `C=C[C@@]1(C)CC(=O)[C@]2(O)[C@@]3(C)[C@@H](O)CCC(C)(C)[C@@H]3[C@H](O)[C@H](OC(C)=O)[C@@]2(C)O1`, the Potency result in [1], in test [2], in [3], in test [4], in test [5] and in test [6] was “inactive” throughout. Besides, the Potency result in [7], in [8], in test [9] and in [10] was “inactive” throughout.
For `CC(=O)NC(=O)c1ccccc1O`, the Potency entry in test [1], in test [2], in test [3], in [4], in [5] and in test [6] was “inactive” throughout. The Potency result in test [7], in test [8], in [9] and in test [10] was “inactive” in each case.
For the molecule `CCCCCCCCCCCCCCCC(=O)O`, the Potency entry in test [1], in test [2], in test [3], in test [4], in test [5] and in test [6] was “inactive” in each case. In addition, the Potency entry in [7], in test [8], in test [9] and in test [10] was “inactive” each time.
Regarding `O=C1C(CCS(=O)c2ccccc2)C(=O)N(c2ccccc2)N1c1ccccc1` (stereo not given), the Potency entry in [1], in [2], in test [3], in test [4], in [5] and in test [6] was “inactive” in each case. Besides, the Potency result in test [7], in [8], in test [9] and in test [10] was “inactive” each time.
As for `CNCCc1ccccn1`, the Potency entry in [1], in test [2], in test [3], in test [4], in test [5] and in test [6] was “inactive” each time. Further, the Potency entry in [7], in test [8], in test [9] and in test [10] was “inactive” in each case.
For `Nc1ccc(S(=O)(=O)Nc2cnc3ccccc3n2)cc1`, the Potency entry in test [1], in [2], in test [3], in [4], in test [5] and in test [6] was “inactive” in each case. Besides, the Potency result in test [7], in test [8], in test [9] and in [10] was “inactive” throughout.
